Out of some 290,000 compounds screened, about 2,100 (0.72%) were called active. Inconclusive results (about 4%) are left out. This is one part of a sample in which actives are shown more often than they occur. Calls follow the shape of the dose curve; as a rule, active = well fitted inhibition curve with a large enough effect; inconclusive = small, poorly fitted or top-dose-only effect, or effect the other way; inactive = flat fitted curve, though single readings scatter.

The values that follow come from the GenesisPotency data set.

For the assay, the target named is Fructose-bisphosphate aldolase, Giardia intestinalis (strain ATCC 50803 / WB clone C6) (UniProt A8B2U2). As to the kind of experiment: qHTS Assay for Inhibitors of Fructose-1,6-bisphosphate Aldolase from Giardia Lamblia. Background: Quantitative high-throughput screening tests each substance at several concentrations.
Sequence of Fructose-bisphosphate aldolase, Giardia intestinalis (strain ATCC 50803 / WB clone C6) (A8B2U2 whole entry, looked up, natural form): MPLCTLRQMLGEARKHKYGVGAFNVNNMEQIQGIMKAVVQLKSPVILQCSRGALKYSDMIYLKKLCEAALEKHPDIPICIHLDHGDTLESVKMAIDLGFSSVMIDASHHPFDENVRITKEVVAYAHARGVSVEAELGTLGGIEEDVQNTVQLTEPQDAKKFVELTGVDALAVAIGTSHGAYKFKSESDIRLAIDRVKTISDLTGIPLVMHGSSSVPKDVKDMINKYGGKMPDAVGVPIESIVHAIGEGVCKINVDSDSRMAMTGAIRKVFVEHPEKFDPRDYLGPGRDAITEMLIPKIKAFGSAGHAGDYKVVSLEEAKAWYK
For `N.N.[Cl][Pt][Cl]`, the result was active.
